Activity calls are given as the source filed them. Rule for the calls: active = hit-call score of the fitted dose curve at least 0.9, where 1 is the maximum; inactive = score below 0.9.
Columns and labels:
Conditions in all cases: mRNA level, 48 h; actives raise or lower the signal
[1] = read-out: Peroxisomal acyl-coenzyme A oxidase 1 (ACOX1) gene, ACOX1 (gene 51); assay: LTEA_HepaRG_ACOX1: Life Technologies and Expression Analysis (LTEA) Assay for Peroxisomal acyl-coenzyme A oxidase 1 (ACOX1) gene using HepaRG (AID 2283467)
Method in brief: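 HepaRG, 48 h chemical exposure, 8-pt half-log series from 100 uM top, 0.5% DMSO vehicle, duplicates. Readout: ACOX1 mRNA by Fluidigm qRT-PCR, housekeeping-normalized; bidirectional fit vs DMSO baseline.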

[2] = read-out: Bcl-2 (BAD) gene, BAD (gene 572); assay: LTEA_HepaRG_BAD: Life Technologies and Expression Analysis (LTEA) Assay for Bcl-2 (BAD) gene using HepaRG (AID 2283469)
Method in brief: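 HepaRG, 48 h exposure, 8-pt half-log curve from 100 uM in 0.5% DMSO, duplicates. Readout: TaqMan qRT-PCR for BAD mRNA, housekeeping-normalised (ACTB/GAPDH/POLR2A); gain or loss fitted against DMSO baseline.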

[3] = read-out: Bcl-2 (BAX) gene, BAX (gene 581); assay: LTEA_HepaRG_BAX: Life Technologies and Expression Analysis (LTEA) Assay for Bcl-2 (BAX) gene using HepaRG (AID 2283470)
Method in brief: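 Cells were thawed, plated for 48 h, moved to serum-free induction medium and dosed for 48 h (highest concentration 100 uM, half-log steps, 0.5% DMSO). Total RNA was then analysed for BAX expression by qRT-PCR.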

[4] = read-out: adenosine kinase (ADK) gene, ADK (gene 132); assay: LTEA_HepaRG_ADK: Life Technologies and Expression Analysis (LTEA) Assay for adenosine kinase (ADK) gene using HepaRG (AID 2283471)
Method in brief: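 Read-out is ADK transcript level measured by qRT-PCR and normalised to three housekeeping genes. Cells are human HepaRG, dosed for 48 h at up to 100 uM in 0.5% DMSO. Gain or loss of signal is fitted against DMSO controls.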

[5] = read-out: Alpha-fetoprotein (AFP) gene, AFP (gene 174); assay: LTEA_HepaRG_AFP: Life Technologies and Expression Analysis (LTEA) Assay for Alpha-fetoprotein (AFP) gene using HepaRG (AID 2283472)
Method in brief: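 Chemicals were tested on differentiated HepaRG cells for 48 hours at eight concentrations up to 100 uM, with 0.5% DMSO as vehicle. AFP expression was then quantified by qRT-PCR and analyzed for gain or loss relative to DMSO.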

BCL2L11 (gene 10018) = assay: LTEA_HepaRG_BCL2L11: Life Technologies and Expression Analysis (LTEA) Assay for Bcl-2 (BCL2L11) gene using HepaRG (AID 2283473)
Method in brief: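 Differentiated human HepaRG cells were exposed 48 h in serum-free induction medium to eight half-log concentrations up to 100 uM in 0.5% DMSO, in duplicate. BCL2L11 mRNA was quantified by TaqMan qRT-PCR, normalized to ACTB, GAPDH and POLR2A; induction or repression fitted versus DMSO.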

[6] = read-out: Apolipoprotein A-V (APOA5) gene, APOA5 (gene 116519); assay: LTEA_HepaRG_APOA5: Life Technologies and Expression Analysis (LTEA) Assay for Apolipoprotein A-V (APOA5) gene using HepaRG (AID 2283474)
Method in brief: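 Differentiated HepaRG cells in serum-free induction medium, exposed 48 h in duplicate to eight half-log concentrations topping at 100 uM (0.5% DMSO). APOA5 mRNA by Fluidigm TaqMan qRT-PCR, normalized to ACTB, GAPDH and POLR2A; bidirectional fit versus DMSO.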

[7] = read-out: Apoptosis regulator Bcl-2 (Homo sapiens) (UniProt P10415); assay: LTEA_HepaRG_BCL2: Life Technologies and Expression Analysis (LTEA) Assay for Bcl-2 gene using HepaRG (AID 2283475)
Method in brief: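 Plated human HepaRG cells are exposed to test chemicals for 48 h across eight concentrations from 100 uM downward in half-log steps (0.5% DMSO). BCL2 expression is then measured by qRT-PCR with housekeeping normalisation and fitted bidirectionally against vehicle.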

[8] = read-out: Bcl-2 (BID) gene, BID (gene 637); assay: LTEA_HepaRG_BID: Life Technologies and Expression Analysis (LTEA) Assay for Bcl-2 (BID) gene using HepaRG (AID 2283476)
Method in brief: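 Cells are plated, cultured 48 h, switched to serum-free induction medium, then dosed 48 h (100 uM top, half-log steps, 0.5% DMSO). RNA is isolated and BID expression read by qRT-PCR.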

Caspase-3 (Homo sapiens) = Caspase-3 (Homo sapiens) (UniProt P42574); assay: LTEA_HepaRG_CASP3: Life Technologies and Expression Analysis (LTEA) Assay for cysteine-aspartic acid protease (CASP3) using HepaRG (AID 2283477)
Chain of Caspase-3 (Homo sapiens) (P42574 whole entry, looked up): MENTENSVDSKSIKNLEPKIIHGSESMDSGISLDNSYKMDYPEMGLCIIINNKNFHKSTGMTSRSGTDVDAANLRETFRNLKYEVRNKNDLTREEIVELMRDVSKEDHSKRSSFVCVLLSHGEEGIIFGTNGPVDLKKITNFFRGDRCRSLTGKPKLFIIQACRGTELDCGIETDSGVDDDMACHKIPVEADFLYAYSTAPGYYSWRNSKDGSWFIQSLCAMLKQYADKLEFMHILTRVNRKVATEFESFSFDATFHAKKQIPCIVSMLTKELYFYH
Method in brief: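 Differentiated HepaRG cells, plated 48 h, were treated in duplicate in serum-free induction medium for 48 h with eight half-log concentrations up to 100 uM in 0.5% DMSO. CASP3 mRNA measured by qRT-PCR, normalized to ACTB, GAPDH, POLR2A.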

[9] = read-out: Cytochrome P450 (CYP24A1), CYP24A1 (gene 1591); assay: LTEA_HepaRG_CYP24A1: Life Technologies and Expression Analysis (LTEA) Assay for Cytochrome P450 (CYP24A1) using HepaRG (AID 2283478)
Method in brief: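 HepaRG cells plated 48 h, then exposed in duplicate in serum-free induction medium for 48 h to 8-point half-log series from 100 uM in 0.5% DMSO. CYP24A1 mRNA by Fluidigm qRT-PCR, normalized to ACTB, GAPDH, POLR2A; bidirectional fit versus DMSO.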

[10] = read-out: Cytochrome P450 (CYP1A2), CYP1A2 (gene 1544); assay: LTEA_HepaRG_CYP1A2: Life Technologies and Expression Analysis (LTEA) Assay for Cytochrome P450 (CYP1A2) using HepaRG (AID 2283479)
Method in brief: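 Differentiated human HepaRG cells in serum-free induction medium exposed 48 hours in duplicate to 8 half-log concentrations from 100 uM, 0.5% DMSO. CYP1A2 mRNA quantified by qRT-PCR, normalized to ACTB, GAPDH and POLR2A; bidirectional fitting versus DMSO.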

[11] = read-out: cysteine-aspartic acid protease (CASP8), CASP8 (gene 841); assay: LTEA_HepaRG_CASP8: Life Technologies and Expression Analysis (LTEA) Assay for cysteine-aspartic acid protease (CASP8) using HepaRG (AID 2283480)
Method in brief: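 qRT-PCR readout of CASP8 mRNA, normalized to three housekeeping genes, after 48 h chemical exposure of HepaRG cells; 8-point half-log series, top 100 uM, 0.5% DMSO vehicle. Bidirectional curve fitting against DMSO baseline.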

[12] = read-out: Cytochrome P450 2C19 (Homo sapiens) (UniProt P33261); assay: LTEA_HepaRG_CYP2C19: Life Technologies and Expression Analysis (LTEA) Assay for CYP2C19 using HepaRG (AID 2283482)
Method in brief: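 Differentiated HepaRG cells in serum-free induction medium exposed 48 h in duplicate, 8 concentrations from 100 uM by half-log steps in 0.5% DMSO. CYP2C19 mRNA measured by TaqMan qRT-PCR, normalized to ACTB, GAPDH, POLR2A. Bidirectional fit versus DMSO.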

CYP2C8 (gene 1558) = assay: LTEA_HepaRG_CYP2C8: Life Technologies and Expression Analysis (LTEA) Assay for CYP2C8 using HepaRG (AID 2283483)
Method in brief: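 HepaRG (human liver line), 48 h chemical exposure, 8-pt half-log series from 100 uM, 0.5% DMSO vehicle. Readout: CYP2C8 transcript by qRT-PCR, housekeeping-normalized. Bidirectional fit vs DMSO baseline.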

CYP2C9 (gene 1559) = assay: LTEA_HepaRG_CYP2C9: Life Technologies and Expression Analysis (LTEA) Assay for CYP2C9 using HepaRG (AID 2283484)
Method in brief: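 HepaRG, 48 h dosing, 8-pt half-log series, top 100 uM, 0.5% DMSO vehicle. Read-out: CYP2C9 transcript by TaqMan qRT-PCR, housekeeping-normalized (ACTB/GAPDH/POLR2A). Gain or loss fitted vs DMSO baseline.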

CYP2E1 (gene 1571) = assay: LTEA_HepaRG_CYP2E1: Life Technologies and Expression Analysis (LTEA) Assay for CYP2E1 using HepaRG (AID 2283485)
Method in brief: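 Readout is qRT-PCR of CYP2E1 mRNA, normalized to three housekeeping genes and fitted bidirectionally against 0.5% DMSO. HepaRG cells were dosed 48 h at eight concentrations, highest 100 uM with half-log dilutions.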

CYP4A11 (gene 1579) = assay: LTEA_HepaRG_CYP4A11: Life Technologies and Expression Analysis (LTEA) Assay for CYP4A11 using HepaRG (AID 2283486)
Method in brief: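 Differentiated HepaRG cells, 48 h after plating, exposed in duplicate for 48 h to 8 half-log concentrations up to 100 uM in 0.5% DMSO in serum-free induction medium. CYP4A11 mRNA measured by TaqMan qRT-PCR, normalized to ACTB, GAPDH and POLR2A.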

[13] = read-out: Alkaline Phosphatase, Placental (ALPP) gene, ALPP (gene 250); assay: LTEA_HepaRG_ALPP: Life Technologies and Expression Analysis (LTEA) Assay for Alkaline Phosphatase, Placental (ALPP) gene using HepaRG (AID 2283468)
Method in brief: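 HepaRG cells plated 48 h, then exposed in duplicate for 48 h in serum-free induction medium to 8-point half-log series from 100 uM in 0.5% DMSO. ALPP mRNA by TaqMan qRT-PCR, normalized to ACTB/GAPDH/POLR2A; bidirectional fit versus DMSO.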

[14] = read-out: Cytochrome P450 (CYP2B6), CYP2B6 (gene 1555); assay: LTEA_HepaRG_CYP2B6: Life Technologies and Expression Analysis (LTEA) Assay for Cytochrome P450 (CYP2B6) using HepaRG (AID 2283481)
Method in brief: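 Differentiated human HepaRG cells in serum-free induction medium, dosed in duplicate for 48 h over 8 half-log concentrations topping at 100 uM (0.5% DMSO). CYP2B6 mRNA measured by TaqMan qRT-PCR, normalized to ACTB, GAPDH, POLR2A; bidirectional fit versus DMSO.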

Measured: AC50

Chain of Cytochrome P450 2C19 (Homo sapiens) (P33261 whole entry, looked up): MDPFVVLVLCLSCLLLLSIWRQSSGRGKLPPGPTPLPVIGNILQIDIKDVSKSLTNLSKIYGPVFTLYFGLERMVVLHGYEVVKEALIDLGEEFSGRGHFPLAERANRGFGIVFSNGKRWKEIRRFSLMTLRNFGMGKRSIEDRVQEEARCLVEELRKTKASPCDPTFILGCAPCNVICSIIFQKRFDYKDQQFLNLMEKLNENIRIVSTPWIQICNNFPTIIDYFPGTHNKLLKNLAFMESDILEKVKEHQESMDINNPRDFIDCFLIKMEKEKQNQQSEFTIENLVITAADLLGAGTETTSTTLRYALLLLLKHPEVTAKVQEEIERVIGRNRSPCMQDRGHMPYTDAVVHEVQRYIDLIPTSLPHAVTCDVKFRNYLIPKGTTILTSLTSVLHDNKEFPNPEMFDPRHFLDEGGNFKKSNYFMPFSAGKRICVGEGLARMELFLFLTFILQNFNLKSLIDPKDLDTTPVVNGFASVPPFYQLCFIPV
Chain of Apoptosis regulator Bcl-2 (Homo sapiens) (P10415 whole entry, looked up): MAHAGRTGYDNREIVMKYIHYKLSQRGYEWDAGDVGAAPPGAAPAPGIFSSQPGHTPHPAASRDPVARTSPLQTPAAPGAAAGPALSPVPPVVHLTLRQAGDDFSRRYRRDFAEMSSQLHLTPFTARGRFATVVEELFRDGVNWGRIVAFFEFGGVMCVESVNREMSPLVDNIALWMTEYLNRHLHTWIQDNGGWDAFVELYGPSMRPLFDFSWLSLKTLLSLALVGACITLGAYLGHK

Cc1cc(=O)[nH]c(=S)[nH]1
active: [10] 50 µM
inactive: [1] | [2] | [3] | [4] | [5] | BCL2L11 (gene 10018) | [6] | [7] | [8] | Caspase-3 (Homo sapiens) | [9] | [11] | [12] | CYP2C8 (gene 1558) | CYP2C9 (gene 1559) | CYP2E1 (gene 1571) | CYP4A11 (gene 1579)

COc1cc(-c2nc(NC(=O)c3cc4cc(C)cc(C)c4n3CC(=O)O)sc2CCC2CCCCC2)c(OC)cc1Cl
inactive: [13] | [2] | [3] | [6]
active: [1] 8.11 µM | [4] 15.6 µM | [5] 6.7 µM | BCL2L11 (gene 10018) 60.6 µM | [7] 20.1 µM | Caspase-3 (Homo sapiens) 11 µM | [10] 4.88 µM | [11] 11 µM | [12] 7.57 µM | CYP2C8 (gene 1558) 6.7 µM | CYP2C9 (gene 1559) 6.47 µM | CYP2E1 (gene 1571) 7.86 µM | CYP4A11 (gene 1579) 8.34 µM

Cc1ccc(C(C)C)c(O)c1
inactive: [1] | [2] | [3] | [4] | [5] | BCL2L11 (gene 10018) | [6] | [7] | [8] | Caspase-3 (Homo sapiens) | [9] | [10] | [11] | [12] | CYP2C8 (gene 1558) | CYP2C9 (gene 1559) | CYP2E1 (gene 1571) | CYP4A11 (gene 1579)

O=[N+]([O-])C(CO)(CO)CO
active: [10] 28.6 µM
inactive: [1] | [13] | [2] | [3] | [4] | [5] | BCL2L11 (gene 10018) | [6] | [7] | Caspase-3 (Homo sapiens) | [11] | [14] | [12] | CYP2C8 (gene 1558) | CYP2C9 (gene 1559) | CYP2E1 (gene 1571) | CYP4A11 (gene 1579)

CCCCC(CC)COC(=O)CC(C(=O)OCC(CC)CCCC)S(=O)(=O)O (stereo not drawn)
active: [1] 79.9 µM | [2] 80.7 µM | [4] 81.6 µM | Caspase-3 (Homo sapiens) 81 µM | [10] 15.8 µM | [11] 81.6 µM | [12] 89.9 µM | CYP2C8 (gene 1558) 15.8 µM | CYP2C9 (gene 1559) 88.1 µM | CYP2E1 (gene 1571) 76.5 µM
inactive: [13] | [3] | [5] | BCL2L11 (gene 10018) | [6] | [7] | [9] | CYP4A11 (gene 1579)

Clc1cc(Cl)c(Cl)cc1Cl
inactive: [1] | [13] | [2] | [3] | [4] | [5] | BCL2L11 (gene 10018) | [6] | [7] | Caspase-3 (Homo sapiens) | [10] | [11] | [12] | CYP2C8 (gene 1558) | CYP2C9 (gene 1559) | CYP2E1 (gene 1571) | CYP4A11 (gene 1579)

C[Si]1(C)O[Si](C)(C)O[Si](C)(C)O[Si](C)(C)O1
inactive: [1] | [13] | [2] | [3] | [4] | [5] | BCL2L11 (gene 10018) | [6] | [7] | Caspase-3 (Homo sapiens) | [10] | [11] | [12] | CYP2C8 (gene 1558) | CYP2C9 (gene 1559) | CYP2E1 (gene 1571) | CYP4A11 (gene 1579)
